Sfp PPTase inh = blocks B. subtilis Sfp PPTase activity; Q9F4F7; 3.5% of 310,000 active; Potency, µM, for inactives: largest response in the series, negative = inhibition, actives largely listed as inhibitors; Biochemical Sfp PPTase activity, qHTS;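 further: the enzyme is Sfp with the accession as filed and its product quenches rhodamine fluorescence; potency means the concentration at half of the fitted maximal effect; 0% = enzyme reaction without inhibitor and -100% = no enzyme wells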
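Sfp 15 nM + cpd, 15 min RT; start w/ rhodamine-CoA 5 uM, BHQ-2-YbbR 12.5 uM (final); 50 mM Hepes pH 7.6, 10 mM MgCl2, 0.01% NP-40, 0.01% BSA; read 525/598 nm at 0 and 30 min.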
FBPA coupling cs = counter-screen for Giardia aldolase inhibitors: coupling enzyme system; coupling enzyme system counterscreen, AmpLite Red fluorescence; activity change, negative = inhibition, % at 58.2 µM, hits read low; 0.67% of 290,000 active; AID 2472; in the data active means activity change below about -30%
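Coupling enzymes only (glyceraldehyde-3-phosphate) + compound, at 57.5 uM final, 10 min RT; add substrate/coupling/AmpLite Red mix, 20 min RT; fluorescence ex 525/em 598 nm. Actives flag coupling-system interference.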
Giardia kill = Giardia lamblia killing | 0.15% of 340,000 active | Giardia lamblia trophozoite viability | AID 540267 | activity change, % at 7.66 µM, hits read low; in the data active means activity change below about -80%; inconclusive means between about -30% and that limit;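 further: parasites exposed to compound for two days anaerobically before the ATP read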
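Trophozoite viability was measured as ATP-dependent luminescence, read 15-30 min after reagent addition. Before that, parasites at 100 cells/well were exposed to compounds for 48 h, anaerobically, at 37 deg C.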
ELG1 DNA repair = inhibitors of ELG1-dependent DNA repair in HEK293T cells. HEK293T ELG1-luciferase reporter, luminescence, 16 h; DNA damage induced by 5-fluorouridine. Potency, µM (highest dose often 46.1 µM), without a hit: at the highest dose activity change, negative = inhibition, usual class: inhibitors. 2.3% of 330,000 active. AID 504467; further: potency means the concentration at half of the fitted maximal effect; nearly all actives have a fitted effect of over 55% in size
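Quantitative HTS, concentration-response format. 2,000 cells/well co-treated with 5-fluorouridine and compound, 16 hr in 5% CO2 at 37 °C; ONE-Glo luminescence read after 30 min.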
The depositor's hits bear a star. Hits are enriched below; roughly 5.5% of the tested compounds scored in any of these assays. Unless noted, the call rests on the fitted dose curve; in most records, active means well fitted curve in the direction sought with a large enough effect; inconclusive means small, poorly fitted or top-dose-only effect, or another doubt; inactive means no such curve, though single readings can be large; an effect the other way counts as inactive or inconclusive. Unless noted, on the % scale 0 is the no-effect control and ±100 the full control effect.

For COc1ccc([C@H]2CC(=O)C=C(c3cccc(OC)c3OC)C2)cc1OC the results were Giardia kill -5 and ELG1 DNA repair 9.2µM*.
For COc1ccc(S(=O)(=O)N(C(C)=O)c2ccc(OC(C)=O)c3ccccc23)cc1[N+](=O)[O-] the results were Sfp PPTase inh 9%, FBPA coupling cs -9, Giardia kill inconclusive and ELG1 DNA repair 15µM*.
For CCC(C)(C)c1ccc(OCCCC[n+]2ccc(C)cc2)c(C(C)(C)CC)c1 the results were Sfp PPTase inh 40µM*, FBPA coupling cs -3, Giardia kill 57 and ELG1 DNA repair 10µM*.
`Cc1ccc(S(=O)(=O)N2CCN(C(=O)COC(=O)c3cncc(Br)c3)CC2)c(C)c1` gave Giardia kill -4 and ELG1 DNA repair -6%.
`COc1cc(N=Nc2ccc(C(=O)N(C)C)cc2)c(C)cc1N` gave Giardia kill -6.
`O=C(c1cccc(Cl)c1)N1CCN(c2ccccn2)CC1` gave Sfp PPTase inh 9%, FBPA coupling cs 1, Giardia kill -3 and ELG1 DNA repair 7%.
Screening CC(=O)c1ccc(NC(=S)NNC(=O)NC2CCCCC2)cc1 returned Sfp PPTase inh 16µM*, FBPA coupling cs 5, Giardia kill -17 and ELG1 DNA repair 18%.
For Cc1ccc(N2NC(=O)/C(=C/c3ccc(-c4ccc(Cl)c(C(=O)O)c4)o3)C2=O)cc1 the results were Sfp PPTase inh 0%, FBPA coupling cs 0, Giardia kill -4 and ELG1 DNA repair 4%.
For Cc1ccc2c(c1)c1n[nH]c(=S)nc1n2CCc1ccccc1 the results were Sfp PPTase inh -8%, FBPA coupling cs 1, Giardia kill 6 and ELG1 DNA repair inconclusive.
CN1/C(=C\C(=O)Nc2ccc(Cl)cc2)C(C)(C)c2ccccc21 was read as Sfp PPTase inh 9%, FBPA coupling cs -3, Giardia kill -4 and ELG1 DNA repair 0%.
Screening COc1ccc(/C=N/Nc2ccc(C(=O)O)cc2)c(OC)c1OC returned Sfp PPTase inh 13%, FBPA coupling cs 3, Giardia kill -5 and ELG1 DNA repair inconclusive.
Cc1nc(S(=O)(=O)N(C)c2ccccc2)c(C#N)c(C)c1Cl was read as Sfp PPTase inh 19%, FBPA coupling cs 4, Giardia kill -1 and ELG1 DNA repair 23µM*.
`CCNc1nc(NCC)n2c(SC(C(=O)Nc3cc(C)ccc3OC)c3ccccc3)nnc2n1` (configuration not stated) gave Sfp PPTase inh 50µM*, FBPA coupling cs 5, Giardia kill 4 and ELG1 DNA repair 23µM*.
For CCOC(=O)c1c(-c2ccco2)csc1N the results were Sfp PPTase inh 32µM*, FBPA coupling cs -31*, Giardia kill -16 and ELG1 DNA repair 13%.
For Cc1nnc(N/N=C/c2ccc(O)c([N+](=O)[O-])c2)[nH]c1=O the results were Sfp PPTase inh inconclusive, FBPA coupling cs 0, Giardia kill -11 and ELG1 DNA repair 2%.
For Cc1cccc(CNc2ncnc3ccc(-c4ccccc4C#N)cc23)c1 the results were Sfp PPTase inh 15% and FBPA coupling cs 0.
Screening CCOc1ccccc1NC1=C(Cl)C(=O)N(c2ccc(OC)cc2)C1=O returned Sfp PPTase inh -22%, FBPA coupling cs 0, Giardia kill -7 and ELG1 DNA repair 22%.
Screening CCN(CC)S(=O)(=O)c1cccc(C(=O)N/N=C/c2ccc([N+](=O)[O-])o2)c1 returned Sfp PPTase inh 5%, FBPA coupling cs 0, Giardia kill -20 and ELG1 DNA repair inconclusive.
`COCCN1C(=O)c2oc3ccccc3c(=O)c2C1c1ccc(C(=O)OC)cc1` (configuration not stated) gave Sfp PPTase inh -5%, FBPA coupling cs 0, Giardia kill -6 and ELG1 DNA repair 5%.
CCOC(=O)c1c(/N=C/c2cc([N+](=O)[O-])ccc2O)sc(C)c1C was read as Sfp PPTase inh 40µM*, FBPA coupling cs -1, Giardia kill 3 and ELG1 DNA repair inconclusive.
For Cc1ccc2nc(N(CCCN(C)C)C(=O)c3ccc4ncsc4c3)sc2c1 the results were Sfp PPTase inh 40µM*, FBPA coupling cs 0, Giardia kill 1 and ELG1 DNA repair inconclusive.
`CC1C/C(=C\c2cccnc2)C(=O)/C(=C/c2cccnc2)C1` (configuration not stated) gave Sfp PPTase inh inconclusive, FBPA coupling cs 1, Giardia kill inconclusive and ELG1 DNA repair 2.1µM*.
For O=C(Nc1nccs1)c1cc(-c2ccncc2)nc2ccccc12 the results were Sfp PPTase inh 7%, FBPA coupling cs 0, Giardia kill 6 and ELG1 DNA repair -17%.
For COc1ccc(Nc2nc(C(=O)N3CCc4ccccc4C3)cs2)cc1 the results were Sfp PPTase inh -4%, FBPA coupling cs 0, Giardia kill 12 and ELG1 DNA repair 11%.
COC(=O)[C@@H]1C[C@]2(OC(=O)c3ccccc3)C=CC(=O)C[C@@H]2N1C(=O)OCc1ccccc1 was read as Sfp PPTase inh -2%, FBPA coupling cs 0, Giardia kill 7 and ELG1 DNA repair 15µM*.
Screening Cc1sc2nc3c(SC(C)C(=O)O)cc(C(=O)c4ccccc4O)cn3c(=O)c2c1C (configuration not stated) returned Sfp PPTase inh 50µM*, FBPA coupling cs 1, Giardia kill 5 and ELG1 DNA repair 10%.
O=C1OC(c2ccccc2)=C/C1=C/N1CCOCC1 was read as Sfp PPTase inh 20µM*, FBPA coupling cs -1, Giardia kill 15 and ELG1 DNA repair inconclusive.
Cc1ccc(N(C)S(=O)(=O)c2cccc(C(=O)N(C)Cc3cnn(-c4ccccc4)c3)c2)cc1 was read as Giardia kill -9 and ELG1 DNA repair 16µM*.
Screening O=C(Nc1ccc(Cl)c(S(=O)(=O)N2CCOCC2)c1)c1ccc(OCC2CCCO2)cc1 (configuration not stated) returned Sfp PPTase inh -10%, FBPA coupling cs -6, Giardia kill -8 and ELG1 DNA repair 2.9µM*.
`NS(=O)(=O)c1ccc(NC(=S)NCc2ccc3c(c2)OCO3)cc1` gave Sfp PPTase inh 20µM*, FBPA coupling cs -2, Giardia kill 2 and ELG1 DNA repair -11%.
For CCOC(=O)c1c(NC(=O)c2cc(-c3ccc(Cl)s3)nc3ccccc23)sc(C(N)=O)c1C the results were Sfp PPTase inh 4%, FBPA coupling cs 2, Giardia kill -8 and ELG1 DNA repair 21%.
For COc1cc(OC)c(OC)cc1/C=C/C(=O)c1ccc(NS(=O)(=O)c2ccc(C)cc2)cc1 the results were Sfp PPTase inh 3%, FBPA coupling cs -1, Giardia kill 5 and ELG1 DNA repair 15µM*.
For BrC(/C=C\c1ccccc1)=N/Nc1nc(N2CCOCC2)nc(N2CCOCC2)n1 the results were Sfp PPTase inh -22%, FBPA coupling cs 0, Giardia kill -2 and ELG1 DNA repair 12µM*.
Screening CCN1CCN(C(=O)c2cc(S(=O)(=O)N3CCCCC3)ccc2Cl)CC1 returned Sfp PPTase inh 19%, Giardia kill -3 and ELG1 DNA repair 1%.
